Bioassay records from PubChem.
In the library only some 1.2% were active in any assay of this set; here they are far more common.
CCHFV vOTU inh – CCHFV vOTU protease inhibitors, primary screen, biochemical, Pep-AMC substrate, fluorescence; hit rate 0.55% among 370,000; inhibition, % at 11.5 µM; in the data active means inhibition above about 30%; further: 0% = vehicle wells with enzyme and 100% = no enzyme wells
Mtb bLac sens – beta-lactam sensitization of Mtb H37Rv, H37Rv | M. tuberculosis H37Rv growth with meropenem, percent inhibition | inhibition, % at 25 µM | hit rate 0.27% among 330,000 | AID 434955, 2010; call rule not given here;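 further: growth measured after seven days incubation then overnight dye step; 0% = bacteria only wells and 100% = bacteria with antibiotic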
RecA splice inh – Mtb RecA intein splicing inhibitors, primary screen, biochemical, fluorescence, HTS; Protein RecA (Mycobacterium tuberculosis (strain ATCC 25618 / H37Rv)), P9WHJ3; cell-free RecA intein splicing; inhibition, % (concentration not given with the values); hit rate 0.75% among 290,000; in the data active means inhibition above about 30%;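 further: 0% = vehicle wells and 100% = reference inhibitor control wells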
UGM FP inh – M. tuberculosis UGM enzyme inhibitors, primary screen, biochemical, fluorescence polarization, single point; UDP-galactopyranose mutase (Mycobacterium tuberculosis (strain ATCC 25618 / H37Rv)), …; purified UGM, fluorescence polarization probe displacement; inhibition, % at 10 µM; hit rate 0.06% among 320,000; AID 504406, 2011; in the data active means inhibition above about 10%, passing the limit was not always enough
Target sequence (P9WIQ1 whole entry, looked up): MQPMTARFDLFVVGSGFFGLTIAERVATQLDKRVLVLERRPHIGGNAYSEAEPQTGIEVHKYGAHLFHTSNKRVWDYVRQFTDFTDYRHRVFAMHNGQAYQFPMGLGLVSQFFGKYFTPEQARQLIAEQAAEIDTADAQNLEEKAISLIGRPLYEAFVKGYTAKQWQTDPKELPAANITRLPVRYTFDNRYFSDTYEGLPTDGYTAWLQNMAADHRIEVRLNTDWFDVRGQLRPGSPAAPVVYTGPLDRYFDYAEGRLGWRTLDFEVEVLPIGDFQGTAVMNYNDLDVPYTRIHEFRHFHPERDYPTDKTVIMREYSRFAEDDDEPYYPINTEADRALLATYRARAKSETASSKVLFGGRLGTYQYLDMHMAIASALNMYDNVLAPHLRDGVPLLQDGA
Rv3671c inh – Rv3671c serine protease inhibitors, primary screen, biochemical, fluorescence polarization, M. tuberculosis H37Rv. P9WHR9. inhibition, % at 5.96 µM. hit rate 0.048% among 320,000; in the data active means inhibition above about 38%;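 further: extracellular domain of Rv3671c used as enzyme; 0% = enzyme with DMSO and 100% = no enzyme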
The depositor's hits bear a star.

Screening O=C(CCl)Nc1cn(-c2ccccc2)nc1-c1ccc(F)cc1 returned CCHFV vOTU inh 13.8, Mtb bLac sens 99.5, RecA splice inh 46.2*, UGM FP inh -0.1 and Rv3671c inh 5.3.
Screening C=CCN1C(=O)NC(c2ccc(OC)cc2)(C(F)(F)F)S/C1=C(\C#N)c1nnc(N2CCOCC2)n1-c1ccccc1 (stereo unspecified) returned CCHFV vOTU inh 9.2, Mtb bLac sens 3.4, RecA splice inh 43.4*, UGM FP inh 1.4 and Rv3671c inh 2.5.
CNC(=O)CSCc1cnn(-c2ccccc2)c1-n1cccc1 was read as CCHFV vOTU inh 0.7, Mtb bLac sens -3.4, RecA splice inh 1.6, UGM FP inh -0.2 and Rv3671c inh -5.1.
O=C1OCCN1C(=O)[C@H]1[C@H](c2ccc([N+](=O)[O-])cc2)C(c2ccc(F)cc2)=NN1c1ccc(Br)cc1 was read as CCHFV vOTU inh 31.7*.
For CC(C)(C)c1[nH]nc2c1C(c1ccoc1)C(C#N)=C(N)O2 (stereo unspecified) the results were CCHFV vOTU inh 2.1, Mtb bLac sens 0.4, RecA splice inh 56.4*, UGM FP inh 2.8 and Rv3671c inh 0.6.
For CCN(CC)c1ccc2cc(-c3nc4ccccc4[nH]3)c(=O)oc2c1 the results were Mtb bLac sens 12.6, UGM FP inh 30.8* and Rv3671c inh -3.2.
`CC(C)(C)c1ccc(C(=O)Cn2cnnc2C#N)cc1` gave CCHFV vOTU inh -1.9, Mtb bLac sens 19.4, RecA splice inh 33.6*, UGM FP inh -0.3 and Rv3671c inh -11.6.
Screening C[C@@H](NC(=O)/C(C#N)=C/c1ccc(O)c(O)c1)c1ccccc1 returned CCHFV vOTU inh 6.5, Mtb bLac sens 6.1, UGM FP inh -0.7 and Rv3671c inh 16.4.
Screening CCOc1cc(/C=C2\C(=N)N3N=C(N4CCCCC4)SC3=NC2=O)ccc1OC(=O)c1ccco1 returned CCHFV vOTU inh 2.9, Mtb bLac sens 73.5, RecA splice inh 34.5*, UGM FP inh -2.4 and Rv3671c inh 10.8.
CCCOC(=O)c1ccc(OC(=O)c2ccco2)cc1 was read as CCHFV vOTU inh 1.4, Mtb bLac sens 98.9, RecA splice inh 37.2*, UGM FP inh -3.8 and Rv3671c inh -2.5.
`C[C@@H]1COc2cc(N3CCCCC3)ccc2S(=O)(=O)N1` gave CCHFV vOTU inh 5.2.
Screening COC(=O)Cc1c(C)[nH]n(-c2cc(Cl)cc(Cl)c2)c1=O returned CCHFV vOTU inh 9.9, Mtb bLac sens 4.1, RecA splice inh 40.3*, UGM FP inh -0.7 and Rv3671c inh -42.7.
For C[C@@H]1C[C@H]2[C@@H](Cc3ccccc3)C(=O)N3[C@H](c4ccccc4)[C@H](C)C[C@H]3[C@@H](Cc3ccccc3)C(=O)N2[C@@H]1c1ccccc1 the results were CCHFV vOTU inh 10.0.
For CC(C)(C)c1ccc(/C=C2\SC(=O)N(CCNC(=O)c3cccc(S(=O)(=O)N4CCOCC4)c3)C2=O)cc1 the results were Mtb bLac sens -14.3, RecA splice inh 30.9*, UGM FP inh -1.7 and Rv3671c inh -50.2.
Screening COc1ccc2nc(-c3ccccc3)cc(OC)c2c1 returned CCHFV vOTU inh 4.1, Mtb bLac sens inconclusive, RecA splice inh 4.2, UGM FP inh -2.9 and Rv3671c inh -0.6.
CCN(CC)S(=O)(=O)c1cc(NC(=O)CN2C(=O)NC3(CCCc4ccccc43)C2=O)ccc1C (stereo unspecified) was read as CCHFV vOTU inh 11.0, Mtb bLac sens 1.9, RecA splice inh 2.7, UGM FP inh 0.9 and Rv3671c inh -4.6.
Screening COc1ccc2ccccc2c1C=Nn1c(-c2n[nH]c3c2CCC3)n[nH]c1=S returned CCHFV vOTU inh 16.2.
`CC1=[N+](C)c2c(ccc3cccnc23)C1(C)C` gave CCHFV vOTU inh 30.7*.
CS(=O)(=O)N[C@@H]1C[C@@H]2O[C@@H](CO)CC[C@@H]2O[C@@H]1CCc1ccc(-c2ccccc2F)cc1 was read as CCHFV vOTU inh -5.6.
`CC(=O)/C=C1/C(=O)Nc2ccccc21` gave CCHFV vOTU inh 0.9, Mtb bLac sens 79.2, RecA splice inh 62.1*, UGM FP inh -3.1 and Rv3671c inh -3.3.
`C#CCCCN([C@H](C(=O)OC)C(C)C)S(=O)(=O)c1ccccc1Br` gave CCHFV vOTU inh 4.5.
Screening NC(=O)[C@H](Cc1cc2ccccc2s1)NC(=O)[C@@H]1CC2(CC(c3cccc(NC(=O)[C@@H]4CCC(=O)N4)c3)=NO2)CN1C(=O)/C=C/c1c(F)cccc1Cl (stereo partly specified) returned Mtb bLac sens 75.1, RecA splice inh 32.7*, UGM FP inh -1.4 and Rv3671c inh -129.5.
For O=C(O)c1cccc(N/N=C(\N=Nc2ccccc2)c2ccccc2)c1 the results were CCHFV vOTU inh 4.1, Mtb bLac sens 87.6, RecA splice inh 40.7*, UGM FP inh -0.4 and Rv3671c inh 18.8.
Screening CCn1nc([N+](=O)[O-])c(C(C#N)c2nc3ccccc3n2C)c(Cl)c1=O (stereo unspecified) returned CCHFV vOTU inh -0.8, Mtb bLac sens 1.3, RecA splice inh 1.9, UGM FP inh 3.5 and Rv3671c inh -2.6.
Screening CCOc1cc(/C=C2\C(=N)N3N=C(S(=O)(=O)CC)SC3=NC2=O)ccc1OC(=O)c1ccco1 returned CCHFV vOTU inh 5.5, Mtb bLac sens 4.5, RecA splice inh 30.7*, UGM FP inh -6.2 and Rv3671c inh -2.3.
For COc1cc(NC(=O)C2CCCN(S(=O)(=O)c3cccc4cccnc34)C2)cc(OC)c1 (stereo unspecified) the results were CCHFV vOTU inh -0.1.
Screening O=C1CC(c2cccnc2)=NN1c1ccccc1 returned CCHFV vOTU inh 5.7, Mtb bLac sens -6.3, RecA splice inh 64.4*, UGM FP inh -0.9 and Rv3671c inh -98.7.
C[C@@H](CO)N(Cc1cn(Cc2ccccc2)nn1)S(=O)(=O)c1ccc(F)cc1Br was read as CCHFV vOTU inh -1.5.
Oc1oc(-c2ccccc2)nc1C=Nc1ccccc1 was read as CCHFV vOTU inh 0.4, Mtb bLac sens 6.1, RecA splice inh 3.4, UGM FP inh 1.0 and Rv3671c inh 2.1.
Screening COc1ccc(-c2cc(C(=O)N(C3CCCCC3)C3CCCCC3)no2)cc1 returned CCHFV vOTU inh 2.7.
Cc1ccc(S(=O)(=O)NC(=O)c2ccc(-c3ccc(-c4ccccc4)cc3)o2)c(C)c1 was read as Mtb bLac sens -4.1, RecA splice inh 36.4*, UGM FP inh 1.2 and Rv3671c inh -14.1.
